Reference: PubChem BioAssay (NCI)
The panel holds about 83,000 compounds, 20% with a hit somewhere; the sample as a whole holds those more often.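 Growth was measured after 48 h exposure to one concentration of compound in 96-well plates. Values under 10 count as active.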 Activity calls are given as the source filed them.

Legend:
Experiment in all cases: NCI-60 one-dose screen, 48 h (100 = growth as untreated, 0 = no growth, -100 = all killed)
Conditions in all cases: 10 µM unless noted
NCI-H23 lung = tested on: NCI-H23 lung
NCI-H226 lung = tested on: NCI-H226 lung
NCI-H322M lung = tested on: NCI-H322M lung
HOP-62 NSCLC = tested on: HOP-62 NSCLC
NCI-H460 lung = tested on: NCI-H460 lung
HOP-92 NSCLC = tested on: HOP-92 NSCLC
NCI-H522 lung = tested on: NCI-H522 lung
A549/ATCC NSCLC = tested on: A549/ATCC NSCLC
786-0 renal = tested on: 786-0 renal
COLO 205 colon = tested on: COLO 205 colon
DU-145 prostate = tested on: DU-145 prostate
K-562 leukemia = tested on: K-562 leukemia
MALME-3M melanoma = tested on: MALME-3M melanoma
MDA-MB-231 breast = tested on: MDA-MB-231 breast
RXF 393 renal = tested on: RXF 393 renal
SF-268 CNS = tested on: SF-268 CNS
SF-295 CNS = tested on: SF-295 CNS
SF-539 CNS = tested on: SF-539 CNS
UACC-257 melanoma = tested on: UACC-257 melanoma
M14 melanoma = tested on: M14 melanoma

Measured: growth

COc1cc(/C=C/C(=O)c2c(C)[n+]([O-])c3ccccc3[n+]2[O-])ccc1O
inactive: NCI-H23 lung 95.5% | NCI-H226 lung 98.5% | NCI-H322M lung 99.4% | HOP-62 NSCLC 125% | NCI-H460 lung 91.4% | HOP-92 NSCLC 42.2% | NCI-H522 lung 71% | A549/ATCC NSCLC 103% | 786-0 renal 62.4% | COLO 205 colon 121% | DU-145 prostate 101% | K-562 leukemia 85.2% | MALME-3M melanoma 103% | MDA-MB-231 breast 81.5% | RXF 393 renal 111% | SF-268 CNS 95.5% | SF-295 CNS 89.3% | SF-539 CNS 100% | UACC-257 melanoma 98.9% | M14 melanoma 103%

CCOC(=O)NNc1nncc2ccccc12
inactive: NCI-H23 lung 95.4% | NCI-H226 lung 104% | NCI-H322M lung 102% | HOP-62 NSCLC 102% | NCI-H460 lung 110% | HOP-92 NSCLC 95.1% | NCI-H522 lung 103% | A549/ATCC NSCLC 104% | 786-0 renal 99.1% | COLO 205 colon 105% | DU-145 prostate 115% | K-562 leukemia 81.9% | MALME-3M melanoma 99.5% | MDA-MB-231 breast 101% | RXF 393 renal 109% | SF-268 CNS 107% | SF-295 CNS 103% | SF-539 CNS 108% | UACC-257 melanoma 93.3% | M14 melanoma 108%

S=c1n(CNc2ccc(Cl)nn2)nc(-c2cc(Cl)cc(Cl)c2Cl)n1/N=C/c1ccc(Cl)cc1
inactive: NCI-H23 lung 88.5% | NCI-H226 lung 96.1% | NCI-H322M lung 74.9% | HOP-62 NSCLC 81.6% | NCI-H460 lung 110% | HOP-92 NSCLC 34.3% | NCI-H522 lung 72.2% | A549/ATCC NSCLC 138% | 786-0 renal 81.9% | COLO 205 colon 132% | DU-145 prostate 109% | K-562 leukemia 71.7% | MALME-3M melanoma 89.3% | MDA-MB-231 breast 92.9% | RXF 393 renal 149% | SF-268 CNS 107% | SF-295 CNS 70% | SF-539 CNS 101% | UACC-257 melanoma 106% | M14 melanoma 55.8%

CC(=O)n1cc(/C=C2\N=C(c3ccc(Cl)cc3)N(c3ccc(S(=O)(=O)Nc4nccs4)cc3)C2=O)c2ccccc21
inactive: NCI-H23 lung 89% | NCI-H226 lung 94.7% | NCI-H322M lung 85.8% | HOP-62 NSCLC 97.6% | NCI-H460 lung 82.1% | HOP-92 NSCLC 95.9% | NCI-H522 lung 60% | A549/ATCC NSCLC 91% | 786-0 renal 88.6% | COLO 205 colon 115% | DU-145 prostate 102% | K-562 leukemia 59.6% | MALME-3M melanoma 120% | MDA-MB-231 breast 95.5% | RXF 393 renal 86.7% | SF-268 CNS 83% | SF-295 CNS 85.6% | SF-539 CNS 90.6% | UACC-257 melanoma 99.7% | M14 melanoma 83.4%

CC1(C)Cc2c(Br)c(Br)c(Br)c(OCC(O)CN3CCN(c4ccccn4)CC3)c2O1 (stereo not given)
inactive: NCI-H23 lung 80.9% | NCI-H226 lung 91.7% | NCI-H322M lung 57.6% | HOP-62 NSCLC 102% | NCI-H460 lung 88% | NCI-H522 lung 60.9% | A549/ATCC NSCLC 80.4% | 786-0 renal 31.3% | COLO 205 colon 114% | DU-145 prostate 106% | K-562 leukemia 36.4% | MALME-3M melanoma 88.2% | MDA-MB-231 breast 57.4% | RXF 393 renal 99.7% | SF-268 CNS 79.1% | SF-295 CNS 81.5% | SF-539 CNS 95.1% | UACC-257 melanoma 105% | M14 melanoma 99.2%
active: HOP-92 NSCLC -5.32%

Clc1ccc2c(c1)nnn1c3ncccc3c(Br)c21
inactive: NCI-H23 lung 81.1% | NCI-H226 lung 90.1% | NCI-H322M lung 88.5% | HOP-62 NSCLC 63.7% | NCI-H460 lung 78.6% | HOP-92 NSCLC 42.9% | NCI-H522 lung 67.8% | A549/ATCC NSCLC 89.6% | 786-0 renal 56.6% | COLO 205 colon 88.9% | DU-145 prostate 90.9% | K-562 leukemia 81.8% | MALME-3M melanoma 81.8% | MDA-MB-231 breast 63.9% | RXF 393 renal 41.5% | SF-268 CNS 60.9% | SF-295 CNS 61.9% | SF-539 CNS 61.9% | UACC-257 melanoma 101% | M14 melanoma 97.7%

CCn1cc(C(=O)O)c(=O)c2cc(F)c(N3CCN(CC(=O)Nc4ccc(C(C)=O)cc4)CC3)cc21
inactive: NCI-H23 lung 93% | NCI-H226 lung 86.3% | NCI-H322M lung 101% | HOP-62 NSCLC 101% | NCI-H460 lung 107% | HOP-92 NSCLC 92.8% | NCI-H522 lung 96.9% | A549/ATCC NSCLC 94.6% | 786-0 renal 98% | COLO 205 colon 121% | DU-145 prostate 111% | K-562 leukemia 94.6% | MALME-3M melanoma 105% | MDA-MB-231 breast 100% | RXF 393 renal 102% | SF-268 CNS 102% | SF-295 CNS 103% | SF-539 CNS 98% | UACC-257 melanoma 93.1% | M14 melanoma 102%

CC(C)(CCN=C(N)Nc1ccccn1)c1ccc(C(F)(F)F)cc1
active: HOP-92 NSCLC -2.94% | NCI-H522 lung 4.82% | COLO 205 colon -72.8% | K-562 leukemia -31.2% | MALME-3M melanoma -49.4% | MDA-MB-231 breast -14.4% | SF-295 CNS 6.92% | UACC-257 melanoma -7.98% | M14 melanoma -64.3%
inactive: NCI-H23 lung 11.8% | NCI-H226 lung 42.4% | NCI-H322M lung 45.5% | HOP-62 NSCLC 50.4% | NCI-H460 lung 18.3% | A549/ATCC NSCLC 31.2% | 786-0 renal 29.2% | DU-145 prostate 52.7% | RXF 393 renal 26.2% | SF-268 CNS 51.2% | SF-539 CNS 53.9%

C=C1C(=O)O[C@H]2[C@H]1CC/C(COC(=O)n1ccnc1C)=C\CC[C@@]1(C)O[C@@H]21
inactive: NCI-H23 lung 98.7% | NCI-H226 lung 91.2% | NCI-H322M lung 98.3% | HOP-62 NSCLC 99.4% | NCI-H460 lung 105% | HOP-92 NSCLC 106% | NCI-H522 lung 66.3% | A549/ATCC NSCLC 89.3% | 786-0 renal 95.7% | COLO 205 colon 89.8% | DU-145 prostate 93.2% | K-562 leukemia 95.4% | MALME-3M melanoma 92.6% | MDA-MB-231 breast 106% | RXF 393 renal 96.2% | SF-268 CNS 101% | SF-295 CNS 104% | SF-539 CNS 101% | UACC-257 melanoma 75.1% | M14 melanoma 91%

CN(C)c1ccc(/C=c2\s/c(=C\C(=O)C(C)(C)C)[nH]c2=O)cc1
inactive: NCI-H23 lung 98% | NCI-H226 lung 101% | NCI-H322M lung 86.7% | HOP-62 NSCLC 101% | NCI-H460 lung 104% | HOP-92 NSCLC 94.5% | NCI-H522 lung 78.1% | A549/ATCC NSCLC 79.7% | 786-0 renal 93.2% | COLO 205 colon 97.7% | DU-145 prostate 93.1% | K-562 leukemia 111% | MALME-3M melanoma 93.6% | MDA-MB-231 breast 118% | RXF 393 renal 122% | SF-268 CNS 93.5% | SF-295 CNS 94.9% | SF-539 CNS 96.6% | UACC-257 melanoma 96.1% | M14 melanoma 101%

N#Cc1c2c(c(N)[nH]c1=O)C(=O)NC2(O)c1ccccc1 (stereo not given)
inactive: NCI-H23 lung 98.8% | NCI-H226 lung 99.2% | NCI-H322M lung 103% | HOP-62 NSCLC 104% | NCI-H460 lung 118% | HOP-92 NSCLC 114% | NCI-H522 lung 85.1% | A549/ATCC NSCLC 97.1% | 786-0 renal 104% | COLO 205 colon 107% | DU-145 prostate 105% | K-562 leukemia 98.7% | MALME-3M melanoma 87.1% | MDA-MB-231 breast 112% | RXF 393 renal 103% | SF-268 CNS 105% | SF-295 CNS 100% | SF-539 CNS 104% | UACC-257 melanoma 96.7% | M14 melanoma 100%

COC(=O)c1ccc(NC(N)=NCC(C)(C)COc2ccc(C(F)(F)F)cc2)nc1
inactive: NCI-H23 lung 33.6% | NCI-H226 lung 50.7% | NCI-H322M lung 65.9% | HOP-62 NSCLC 76.6% | NCI-H460 lung 38.8% | HOP-92 NSCLC 47.1% | NCI-H522 lung 37.2% | A549/ATCC NSCLC 56.1% | 786-0 renal 70.9% | DU-145 prostate 68.8% | MALME-3M melanoma 82.4% | MDA-MB-231 breast 48.8% | RXF 393 renal 70.7% | SF-268 CNS 66.8% | SF-295 CNS 57.1% | SF-539 CNS 82.6% | UACC-257 melanoma 62.4% | M14 melanoma 55.6%
active: COLO 205 colon -76.7% | K-562 leukemia -31.8%

COC(=O)c1oc2c(C(C)=O)c(OCCN3CCCCC3)ccc2c1C
inactive: NCI-H23 lung 97.9% | NCI-H226 lung 118% | NCI-H322M lung 84.9% | HOP-62 NSCLC 125% | NCI-H460 lung 131% | HOP-92 NSCLC 60.4% | NCI-H522 lung 79.6% | A549/ATCC NSCLC 123% | 786-0 renal 52.9% | COLO 205 colon 130% | DU-145 prostate 117% | K-562 leukemia 89.4% | MALME-3M melanoma 40.9% | MDA-MB-231 breast 87.2% | RXF 393 renal 124% | SF-268 CNS 95.4% | SF-295 CNS 99.4% | SF-539 CNS 116% | UACC-257 melanoma 112% | M14 melanoma 111%
